# Assay results reported in PubChem BioAssay AID720517 (National Center for Advancing Translational Sciences (NCATS), 2013).
# Inconclusive results are not listed. Where a call stands in place of a potency, no number is given. The source made the active and inactive calls. The call rests on the fitted dose curve; in most records, active means well fitted activation curve with a large enough effect; inconclusive means small, poorly fitted or top-dose-only effect; inactive means flat fitted curve, though single readings scatter.
# Assay: qHTS for Inhibitors of Cell Surface uPA Generation: FP59 Counterscreen for Cherry-picked Compounds
# Conditions: FP59 anthrax toxin cytotoxicity counterscreen, cells; series mostly up to 115 µM
row,Structure (SMILES),Potency
1,Cc1cccc(CNc2ccc(C(CC(N)=O)NC(=O)c3cccc(Br)c3)cc2[N+](=O)[O-])c1 (stereo not given),inactive
2,O=c1[nH]c2c(s1)C(c1ccc(O)cc1)C1C3CCC(C3)C1S2 (stereo not given),inactive
3,COc1ccc(C(CNC(=O)C(C)Oc2ccc(Br)cc2)N2CCCC2)cc1 (stereo not given),inactive
4,CCCN1CCN(C2CCCCC2NS(=O)(=O)c2ccc(Cl)cc2)CC1 (stereo not given),inactive
5,CC1CCCCN1C(=O)CSc1nc2ncccc2[nH]1 (stereo not given),inactive
6,O=C(CNC(=O)N1CC(=O)Nc2ccccc21)Nc1cc(Cl)ccc1Cl,inactive
7,CC(=O)Nc1c2c(nn1-c1cccc(C)c1)CSC2,inactive
8,C=CCn1c(C)cc(C(=O)COC(=O)/C=C/c2cccc(OC)c2)c1C,inactive
9,CCCOC(=O)CSC1=C(C#N)C(c2ccccc2Cl)CC(=O)N1 (stereo not given),inactive
10,CN(C(=O)c1ccccc1C(=O)OCC(=O)NCc1ccccc1)C1CCCCC1,inactive
11,C[N+]1(CC(O)c2ccccc2)CCCCCC1 (stereo not given),inactive
12,COc1ccc(-c2cc3nc(C)cc(-c4ccc(OC)cc4)n3n2)cc1,inactive
13,CC1(c2cccc([N+](=O)[O-])c2)CC(C)(C)N(C(=O)c2ccccc2)c2ccccc21 (stereo not given),inactive
14,CC1(C)CC(=O)C([N+](=O)[O-])=C(NCCCC(=O)O)C1,inactive
15,Cc1nn(-c2ccc(F)cc2)c(C)c1NS(=O)(=O)c1ccc(Cl)cc1,inactive
16,COc1ccccc1N1CCN(C(=O)CCC(=O)N2CCN(c3ccc(F)cc3)CC2)CC1,inactive
17,O=C(C[C@H]1C[C@H](C(=O)N2CCOCC2)[C@@]2(CCC3CCCC3)c3[nH]c4cc(-c5ccco5)ccc4c3CCN2C1=O)NCc1cccc(C(F)(F)F)c1,inactive
18,CC1(C)Oc2ccc3ccc(=O)oc3c2[C@@H](O)[C@H]1O,inactive
19,COC(=O)c1cc(CNC(=O)c2ccc(N3CCCC3)c([N+](=O)[O-])c2)ccc1OC,inactive
20,COc1ccc(OC)c(N2C(=O)CC(Cc3cc(C)cc(C)c3)C2=O)c1 (stereo not given),inactive

row,Structure (SMILES),Potency
1,COCCOc1ccc(C(F)(F)F)cc1NC(=O)COC(=O)Cc1c[nH]c2ccccc12,inactive
2,O=C(NCCOc1ccc(F)cc1)C1CCN(S(=O)(=O)c2ccccc2)CC1,inactive
3,COc1ccc(CNC(=O)C2(CC3CC(c4ccccc4)=NO3)CCNCC2)cc1 (stereo not given),inactive
4,COC(=O)CNC(=O)COC(=O)/C=C/c1ccccc1[N+](=O)[O-],inactive
5,O=S(=O)(c1ccc2nc(N3CCN(c4ccccc4)CC3)ccc2c1)N1CCCCC1,inactive
6,CCOC(=O)C1CCCN(CC(=O)Nc2ccc(C(=O)Nc3ccccc3OC)cc2)C1 (stereo not given),inactive
7,CCO[C@H]1OC(C(=O)N2CCCCCCC2)=C[C@@H](c2ccc(C(F)(F)F)cc2)[C@@H]1CCCO,inactive
8,O=C(NC1CCCC1)c1nc2c(nnn2Cc2ccccc2Cl)c(=O)[nH]1,inactive
9,Cc1cc(C)c(NC(=O)Cn2nnc(C(=O)NCc3ccc4c(c3)OCO4)c2N)c(C)c1,inactive
10,CC(C)CN(C(=O)CN1CCC(C)CC1)c1c(N)n(CC(C)C)c(=O)[nH]c1=O,inactive
11,Cn1c(CN2CCCC2)nc2cc(NC(=O)COc3ccccc3)ccc21,inactive
12,C[C@@H]1O[C@@H](O[C@@H]2C(=O)c3c(O)cc(O)cc3O[C@H]2c2ccc(O)c(O)c2)[C@H](O)[C@H](O)[C@H]1O,inactive
13,Cn1c(SCC(=O)NNC(=O)c2ccc(Br)cc2)nnc1-c1cccnc1,inactive
14,CCOc1ccc(OCC)c(NC(=O)c2ccc(CNc3c(N4CCCC4)c(=O)c3=O)cc2)c1,inactive
15,COC(=O)c1ccccc1NC(=O)Nc1nnc(N2CCCCC2C)s1 (stereo not given),inactive
16,O=C(N/C(=C\c1cccc([N+](=O)[O-])c1)C(=O)N1CCOCC1)c1ccc([N+](=O)[O-])cc1,inactive
17,O=C(NCc1ccccn1)C1CCN(C(=O)c2cc3sccc3n2Cc2ccc(F)cc2)CC1,inactive
18,N#CCC(=O)N/N=C/c1ccc(OCC(=O)Nc2ccc(F)cc2)cc1,inactive
19,COc1cccc(C(=O)NCC(c2ccco2)N2CCc3ccccc3C2)c1 (stereo not given),inactive
20,COC(=O)c1c(NC(=O)c2c(OC)cccc2OC)sc2c1C(C(=O)OC)CC2 (stereo not given),inactive
